Measurements published in ChEMBL document CHEMBL1961873, “Compounds: GSK PKIS; Assays: Nanosyn kinase panel” (2012).
“And” between values parts separate entries of the source, which are not always exact repeats. Identical values can stand only once.

Key:
[1] = target: Tyrosine-protein kinase Fer (Homo sapiens) (UniProt P16591); settings: at 1 µM
[2] = target: Tyrosine-protein kinase Fes/Fps (Homo sapiens) (UniProt P07332); settings: at 0.1 µM
[3] = target: Tyrosine-protein kinase Fes/Fps (Homo sapiens) (UniProt P07332); settings: at 1 µM
[4] = target: Fibroblast growth factor receptor 1 (Homo sapiens) (UniProt P11362); settings: at 0.1 µM
Sequence of Fibroblast growth factor receptor 1 (Homo sapiens) (P11362 22-822 limits assumed): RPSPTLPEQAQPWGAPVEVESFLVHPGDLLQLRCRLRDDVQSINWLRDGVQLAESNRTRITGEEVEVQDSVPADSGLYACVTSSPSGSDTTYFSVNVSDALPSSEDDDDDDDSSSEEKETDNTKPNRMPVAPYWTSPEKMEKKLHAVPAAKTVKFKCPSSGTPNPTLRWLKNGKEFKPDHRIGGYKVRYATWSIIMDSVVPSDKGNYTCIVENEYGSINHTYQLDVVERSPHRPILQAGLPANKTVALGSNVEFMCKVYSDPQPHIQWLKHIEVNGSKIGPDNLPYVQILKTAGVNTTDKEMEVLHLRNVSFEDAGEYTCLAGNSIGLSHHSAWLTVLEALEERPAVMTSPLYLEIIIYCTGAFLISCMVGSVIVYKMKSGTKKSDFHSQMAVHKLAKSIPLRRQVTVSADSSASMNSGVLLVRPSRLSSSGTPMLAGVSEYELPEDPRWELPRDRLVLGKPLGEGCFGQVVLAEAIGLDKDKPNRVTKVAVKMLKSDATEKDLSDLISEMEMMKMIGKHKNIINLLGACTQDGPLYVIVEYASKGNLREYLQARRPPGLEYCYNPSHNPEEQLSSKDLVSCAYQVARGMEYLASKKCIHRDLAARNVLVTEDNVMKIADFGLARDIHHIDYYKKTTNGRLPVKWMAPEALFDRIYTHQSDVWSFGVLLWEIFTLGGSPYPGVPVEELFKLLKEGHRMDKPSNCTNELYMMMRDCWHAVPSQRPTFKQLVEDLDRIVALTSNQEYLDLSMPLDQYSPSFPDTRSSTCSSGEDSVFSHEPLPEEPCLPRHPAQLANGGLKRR

[5] = target: Fibroblast growth factor receptor 1 (Homo sapiens) (UniProt P11362); settings: at 1 µM
[6] = target: Fibroblast growth factor receptor 2 (Homo sapiens) (UniProt P21802); settings: at 0.1 µM
Sequence of Fibroblast growth factor receptor 2 (Homo sapiens) (P21802 22-821 limits assumed): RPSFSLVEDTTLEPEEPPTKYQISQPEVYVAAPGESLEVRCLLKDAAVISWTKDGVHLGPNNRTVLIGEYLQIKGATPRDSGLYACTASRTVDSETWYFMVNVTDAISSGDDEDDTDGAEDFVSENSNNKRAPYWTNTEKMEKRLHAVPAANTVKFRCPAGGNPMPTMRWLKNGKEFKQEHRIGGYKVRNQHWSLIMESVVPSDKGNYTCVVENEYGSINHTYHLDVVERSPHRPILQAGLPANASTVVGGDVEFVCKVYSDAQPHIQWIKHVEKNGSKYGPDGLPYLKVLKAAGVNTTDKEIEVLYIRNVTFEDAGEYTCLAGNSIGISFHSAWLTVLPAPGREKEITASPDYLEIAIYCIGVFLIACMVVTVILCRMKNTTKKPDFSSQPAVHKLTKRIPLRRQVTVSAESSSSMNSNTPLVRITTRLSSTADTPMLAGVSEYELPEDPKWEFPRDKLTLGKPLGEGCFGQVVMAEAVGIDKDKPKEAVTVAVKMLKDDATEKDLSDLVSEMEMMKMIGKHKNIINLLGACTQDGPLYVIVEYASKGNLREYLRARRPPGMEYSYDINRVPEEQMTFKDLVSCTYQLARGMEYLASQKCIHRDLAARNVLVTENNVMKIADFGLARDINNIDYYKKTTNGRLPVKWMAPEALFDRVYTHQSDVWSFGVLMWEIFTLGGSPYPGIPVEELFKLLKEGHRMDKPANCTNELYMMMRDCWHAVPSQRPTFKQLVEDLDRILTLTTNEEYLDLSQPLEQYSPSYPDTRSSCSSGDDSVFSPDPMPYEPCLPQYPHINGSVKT

[7] = target: Fibroblast growth factor receptor 2 (Homo sapiens) (UniProt P21802); settings: at 1 µM
[8] = target: Fibroblast growth factor receptor 3 (Homo sapiens) (UniProt P22607); settings: at 0.1 µM
Sequence of Fibroblast growth factor receptor 3 (Homo sapiens) (P22607 23-806 limits assumed): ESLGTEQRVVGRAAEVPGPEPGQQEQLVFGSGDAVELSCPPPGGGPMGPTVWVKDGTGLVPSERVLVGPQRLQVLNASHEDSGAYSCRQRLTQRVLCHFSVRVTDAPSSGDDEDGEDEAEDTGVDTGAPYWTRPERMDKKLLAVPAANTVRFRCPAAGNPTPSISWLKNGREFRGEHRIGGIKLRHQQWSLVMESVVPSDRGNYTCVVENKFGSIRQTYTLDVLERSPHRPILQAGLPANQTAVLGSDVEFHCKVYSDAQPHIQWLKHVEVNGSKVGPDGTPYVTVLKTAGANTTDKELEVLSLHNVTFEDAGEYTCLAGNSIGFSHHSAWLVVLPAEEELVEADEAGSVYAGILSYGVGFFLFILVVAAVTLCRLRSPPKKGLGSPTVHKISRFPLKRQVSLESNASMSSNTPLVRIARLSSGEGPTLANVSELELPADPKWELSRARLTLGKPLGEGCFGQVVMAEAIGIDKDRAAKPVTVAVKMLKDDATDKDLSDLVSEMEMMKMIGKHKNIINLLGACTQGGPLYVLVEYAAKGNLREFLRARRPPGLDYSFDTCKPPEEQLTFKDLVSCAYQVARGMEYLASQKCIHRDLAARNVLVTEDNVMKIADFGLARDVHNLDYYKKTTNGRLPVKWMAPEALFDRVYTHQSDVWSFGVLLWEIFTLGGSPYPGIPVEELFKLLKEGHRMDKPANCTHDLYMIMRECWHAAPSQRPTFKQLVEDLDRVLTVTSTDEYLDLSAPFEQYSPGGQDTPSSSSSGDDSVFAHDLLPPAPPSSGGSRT

[9] = target: Fibroblast growth factor receptor 3 (Homo sapiens) (UniProt P22607); settings: at 1 µM
[10] = target: Fibroblast growth factor receptor 4 (Homo sapiens) (UniProt P22455); settings: at 0.1 µM
Sequence of Fibroblast growth factor receptor 4 (Homo sapiens) (P22455 22-802 limits assumed): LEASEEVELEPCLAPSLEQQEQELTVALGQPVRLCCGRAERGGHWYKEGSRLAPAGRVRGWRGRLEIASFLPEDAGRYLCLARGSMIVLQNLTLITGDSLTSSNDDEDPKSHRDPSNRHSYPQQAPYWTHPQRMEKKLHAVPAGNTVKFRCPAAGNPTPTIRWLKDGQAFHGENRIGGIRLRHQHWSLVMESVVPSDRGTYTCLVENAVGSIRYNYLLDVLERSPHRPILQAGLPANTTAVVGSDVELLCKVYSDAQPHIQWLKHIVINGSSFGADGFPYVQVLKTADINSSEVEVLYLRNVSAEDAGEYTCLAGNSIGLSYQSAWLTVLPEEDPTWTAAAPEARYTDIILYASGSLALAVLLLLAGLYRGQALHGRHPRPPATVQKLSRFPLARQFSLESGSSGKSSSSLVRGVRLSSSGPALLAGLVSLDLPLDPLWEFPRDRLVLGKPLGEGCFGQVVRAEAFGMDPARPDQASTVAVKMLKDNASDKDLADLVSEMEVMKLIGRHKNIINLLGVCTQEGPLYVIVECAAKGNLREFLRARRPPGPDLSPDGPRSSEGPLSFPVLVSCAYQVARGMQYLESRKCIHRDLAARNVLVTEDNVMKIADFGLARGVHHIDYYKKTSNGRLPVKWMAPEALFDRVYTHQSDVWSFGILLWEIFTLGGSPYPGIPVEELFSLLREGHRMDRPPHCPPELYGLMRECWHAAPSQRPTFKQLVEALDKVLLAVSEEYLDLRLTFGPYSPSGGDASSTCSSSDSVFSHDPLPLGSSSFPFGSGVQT

[11] = target: Fibroblast growth factor receptor 4 (Homo sapiens) (UniProt P22455); settings: at 1 µM
[12] = target: Tyrosine-protein kinase Fgr (Homo sapiens) (UniProt P09769); settings: at 0.1 µM
Sequence of Tyrosine-protein kinase Fgr (Homo sapiens) (P09769 2-529 limits assumed): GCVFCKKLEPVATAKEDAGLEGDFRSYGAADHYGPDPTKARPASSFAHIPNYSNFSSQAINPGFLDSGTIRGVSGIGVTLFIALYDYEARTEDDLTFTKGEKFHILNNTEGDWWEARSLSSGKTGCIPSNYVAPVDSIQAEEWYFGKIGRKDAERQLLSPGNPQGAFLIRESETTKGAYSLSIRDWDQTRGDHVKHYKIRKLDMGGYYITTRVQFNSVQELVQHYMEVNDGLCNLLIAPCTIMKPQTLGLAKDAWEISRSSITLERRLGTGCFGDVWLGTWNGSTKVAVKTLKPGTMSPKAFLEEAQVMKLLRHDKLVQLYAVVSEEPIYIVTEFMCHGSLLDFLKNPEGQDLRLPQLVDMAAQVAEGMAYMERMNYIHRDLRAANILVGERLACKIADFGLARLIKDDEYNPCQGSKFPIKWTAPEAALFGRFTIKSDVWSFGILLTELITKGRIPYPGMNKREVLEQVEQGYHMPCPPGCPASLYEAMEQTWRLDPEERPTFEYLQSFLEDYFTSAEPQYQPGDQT

[13] = target: Tyrosine-protein kinase Fgr (Homo sapiens) (UniProt P09769); settings: at 1 µM
[14] = target: Vascular endothelial growth factor receptor 1 (Homo sapiens) (UniProt P17948); settings: at 0.1 µM
[15] = target: Vascular endothelial growth factor receptor 1 (Homo sapiens) (UniProt P17948); settings: at 1 µM
[16] = target: Receptor-type tyrosine-protein kinase FLT3 (Homo sapiens) (UniProt P36888); settings: at 0.1 µM
[17] = target: Receptor-type tyrosine-protein kinase FLT3 (Homo sapiens) (UniProt P36888); settings: at 1 µM
[18] = test system: T1, Receptor-type tyrosine-protein kinase FLT3 (Homo sapiens), P36888 [D835Y]; settings: at 0.1 µM
T1 sequence (whole entry): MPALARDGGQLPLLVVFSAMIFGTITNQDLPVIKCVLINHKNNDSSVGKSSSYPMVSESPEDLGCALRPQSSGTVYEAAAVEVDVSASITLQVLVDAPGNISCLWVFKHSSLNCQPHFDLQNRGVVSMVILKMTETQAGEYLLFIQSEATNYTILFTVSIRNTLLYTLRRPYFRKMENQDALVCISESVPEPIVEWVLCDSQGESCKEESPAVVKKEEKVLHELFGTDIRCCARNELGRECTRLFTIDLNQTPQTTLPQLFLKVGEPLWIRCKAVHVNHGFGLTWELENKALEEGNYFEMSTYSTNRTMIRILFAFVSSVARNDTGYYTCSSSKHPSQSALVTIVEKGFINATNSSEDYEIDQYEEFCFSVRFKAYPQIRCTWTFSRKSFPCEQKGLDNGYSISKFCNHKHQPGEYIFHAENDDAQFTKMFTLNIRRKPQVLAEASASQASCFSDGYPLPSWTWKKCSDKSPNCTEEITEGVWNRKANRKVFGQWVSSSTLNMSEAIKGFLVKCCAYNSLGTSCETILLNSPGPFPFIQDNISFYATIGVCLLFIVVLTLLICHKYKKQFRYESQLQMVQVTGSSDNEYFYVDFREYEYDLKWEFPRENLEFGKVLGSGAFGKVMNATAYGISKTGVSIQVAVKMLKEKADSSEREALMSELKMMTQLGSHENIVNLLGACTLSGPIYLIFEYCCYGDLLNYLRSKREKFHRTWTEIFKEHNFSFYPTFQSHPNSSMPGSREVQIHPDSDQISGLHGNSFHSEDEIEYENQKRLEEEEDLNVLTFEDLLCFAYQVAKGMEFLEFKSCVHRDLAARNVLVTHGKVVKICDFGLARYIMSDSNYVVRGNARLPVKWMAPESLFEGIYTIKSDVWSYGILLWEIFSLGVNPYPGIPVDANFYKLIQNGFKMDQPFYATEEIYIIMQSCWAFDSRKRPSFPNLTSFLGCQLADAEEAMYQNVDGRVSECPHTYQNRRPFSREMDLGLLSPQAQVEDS

[19] = target: Non-receptor tyrosine-protein kinase TYK2 (Homo sapiens) (UniProt P29597); settings: at 1 µM;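 further: values are mean percent inhibition of TYK2 kinase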
Sequence of Non-receptor tyrosine-protein kinase TYK2 (Homo sapiens) (P29597 whole entry): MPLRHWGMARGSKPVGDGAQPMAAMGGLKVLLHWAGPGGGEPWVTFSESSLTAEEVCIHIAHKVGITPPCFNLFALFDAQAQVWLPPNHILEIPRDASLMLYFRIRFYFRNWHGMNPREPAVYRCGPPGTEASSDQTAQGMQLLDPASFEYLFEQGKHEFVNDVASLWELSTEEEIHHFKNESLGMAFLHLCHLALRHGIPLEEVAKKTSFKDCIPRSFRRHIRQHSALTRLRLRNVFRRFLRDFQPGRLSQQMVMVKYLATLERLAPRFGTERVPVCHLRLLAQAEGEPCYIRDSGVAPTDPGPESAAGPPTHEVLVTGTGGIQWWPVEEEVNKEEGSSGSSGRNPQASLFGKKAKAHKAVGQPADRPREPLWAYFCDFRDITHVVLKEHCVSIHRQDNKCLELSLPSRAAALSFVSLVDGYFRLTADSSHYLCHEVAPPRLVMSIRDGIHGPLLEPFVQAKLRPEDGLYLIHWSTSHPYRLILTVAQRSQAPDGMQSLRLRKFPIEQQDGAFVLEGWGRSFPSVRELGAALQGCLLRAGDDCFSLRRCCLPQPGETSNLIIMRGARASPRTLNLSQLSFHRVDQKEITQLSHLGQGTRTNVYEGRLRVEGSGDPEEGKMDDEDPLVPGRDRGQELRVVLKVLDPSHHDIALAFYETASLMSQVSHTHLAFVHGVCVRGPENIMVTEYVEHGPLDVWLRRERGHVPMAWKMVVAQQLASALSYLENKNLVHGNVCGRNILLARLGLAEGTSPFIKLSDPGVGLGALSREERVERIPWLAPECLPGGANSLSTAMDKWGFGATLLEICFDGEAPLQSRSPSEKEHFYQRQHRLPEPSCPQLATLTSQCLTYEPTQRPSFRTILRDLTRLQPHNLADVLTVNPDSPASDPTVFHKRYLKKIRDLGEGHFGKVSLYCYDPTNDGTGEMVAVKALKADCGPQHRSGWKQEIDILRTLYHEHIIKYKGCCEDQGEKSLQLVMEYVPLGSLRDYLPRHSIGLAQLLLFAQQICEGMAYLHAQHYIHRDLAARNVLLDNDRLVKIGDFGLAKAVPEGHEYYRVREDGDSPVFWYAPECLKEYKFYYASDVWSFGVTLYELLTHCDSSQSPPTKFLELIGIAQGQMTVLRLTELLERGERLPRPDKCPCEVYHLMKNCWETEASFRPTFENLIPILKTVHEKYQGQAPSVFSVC

[20] = target: T2, Tyrosine-protein kinase receptor TYRO3 (Homo sapiens) (UniProt Q06418); settings: at 0.1 µM;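 further: reported percentages are averaged inhibition values of TYRO3 kinase activity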
T2 sequence (whole entry): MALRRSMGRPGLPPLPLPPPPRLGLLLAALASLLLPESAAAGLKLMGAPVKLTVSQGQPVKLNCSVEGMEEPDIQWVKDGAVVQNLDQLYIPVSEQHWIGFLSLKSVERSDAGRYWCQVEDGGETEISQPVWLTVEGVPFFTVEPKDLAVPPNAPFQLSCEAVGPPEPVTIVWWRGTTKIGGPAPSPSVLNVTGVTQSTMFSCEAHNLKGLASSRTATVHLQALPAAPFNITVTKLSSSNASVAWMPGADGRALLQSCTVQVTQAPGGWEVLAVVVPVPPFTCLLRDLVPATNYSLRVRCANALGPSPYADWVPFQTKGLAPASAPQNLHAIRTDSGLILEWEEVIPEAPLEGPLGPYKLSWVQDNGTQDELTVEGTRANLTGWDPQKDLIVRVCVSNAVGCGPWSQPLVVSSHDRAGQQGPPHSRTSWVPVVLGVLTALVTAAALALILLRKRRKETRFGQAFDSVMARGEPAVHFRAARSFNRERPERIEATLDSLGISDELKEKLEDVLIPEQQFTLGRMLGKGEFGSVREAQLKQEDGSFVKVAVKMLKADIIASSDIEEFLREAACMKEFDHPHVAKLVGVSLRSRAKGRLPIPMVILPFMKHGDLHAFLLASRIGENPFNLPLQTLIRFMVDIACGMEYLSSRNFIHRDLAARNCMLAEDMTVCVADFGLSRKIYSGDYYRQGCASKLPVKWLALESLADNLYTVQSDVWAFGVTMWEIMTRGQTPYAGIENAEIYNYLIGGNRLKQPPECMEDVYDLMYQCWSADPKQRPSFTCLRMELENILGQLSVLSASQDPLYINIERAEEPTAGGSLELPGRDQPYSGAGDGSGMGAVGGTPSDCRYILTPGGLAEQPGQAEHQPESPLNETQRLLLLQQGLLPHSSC

| Structure (SMILES) | inhibition [1] | inhibition [2] | inhibition [3] | inhibition [4] | inhibition [5] | inhibition [6] | inhibition [7] | inhibition [8] | inhibition [9] | inhibition [10] | inhibition [11] | inhibition [12] | inhibition [13] | inhibition [14] | inhibition [15] | inhibition [16] | inhibition [17] | inhibition [18] | inhibition [19] | inhibition [20] |
| --- | --- | --- | --- | --- | --- | --- | --- | --- | --- | --- | --- | --- | --- | --- | --- | --- | --- | --- | --- | --- |
| COc1cccc(-n2ncc3c(N/N=C/c4ccc(C(=O)NCCN(C)C)cc4)ncnc32)c1 | 1.12% | 1.87% | 3.63% | 4.74% | 9.7% | 5.08% | 10.7% | 6.47% | 9.95% | 0.01% | 4.18% | 47.4% | 82.1% | 8.45% | 37.3% | 14% | 54.9% | 30.8% | 5.84% | 16.6% |
| Fc1cccc(COc2ccc(Nc3ncncc3C#Cc3ccccc3)cc2Cl)c1 | 6.06% | 2.55% | 3.61% | 2.88% | 2.38% | 4.03% | 5.85% | 4.99% | 3.8% | 0.25% | 0.25% | 5.41% | 2.24% | 1.51% | 1.02% | 2.67% | 5.4% | 4.26% | -1.45% | 2.1% |
| CC1(C)CC(n2cnc(-c3ccc(F)cc3)c2-c2ccnc(N)n2)CC(C)(C)N1 | 0.17% | -0.11% | -0.76% | 6.46% | 1.68% | -0.84% | -0.31% | 1.59% | 1.55% | -1.33% | 2.01% | 0.26% | 3.54% | 1.16% | 1.59% | 0.9% | -0.24% | 2.51% | 0.03% | 0.59% |
| O=C(O[C@H]1CN[C@H](C#Cc2cc3ncnc(Nc4ccc5c(ccn5Cc5cc(F)ccc5F)c4)c3s2)C1)N1CCOCC1 | 5.55% | 3.3% | 3.52% | -0.06% | 2.23% | 3.95% | 4.22% | 5.33% | 3.1% | -1.92% | 1.82% | 2.14% | 2.6% | 0.98% | -0.89% | 1.02% | 2.83% | -5.8% | -1.34% | 2.07% |
| COc1cc2c(cc1Nc1nc(Nc3cccc(F)c3C(N)=O)c3cc[nH]c3n1)N(C(=O)CN1CCN(C(C)C)CC1)CC2 | 53.2% | 14% | 59.2% | 11.4% | 2.78% | 5.89% | 0.93% | 7.88% | 3.19% | 1.09% | 1.15% | 0.5% | 0.3% | -1.2% | 1.09% | 1.14% | 0.93% | -4.8% | -1.21% | -0.96% |
| Nc1nccc(-c2c(-c3ccc(F)cc3)ncn2C2CCNCC2)n1 | -1.75% and 3.19% | -3.81% and -0.12% | -3.68% and -0.18% | -5.66% and -0.16% | -4.83% and 1.62% | -3.3% and 0.04% | -3.58% and 1.03% | -3.25% and 3.33% | -1.53% and 2.36% | -0.08% and 3.95% | -0.1% and 1.64% | -0.15% and 1.9% | 4.65% and 8.7% | -0.52% and 1.63% | -0.59% and 2.14% | -1.21% and 1.71% | -2.93% and 1.86% | -8.75% and 1.68% | 2.68% and 1.47% | -2.12% and 1.7% |
| CCOc1ccc2c(-c3ccnc(Nc4cc(OC)cc(C(F)(F)F)c4)n3)cnn2n1 | 8.05% | 0.16% | 0.05% | 4.3% | -0.38% | -1.84% | 3.9% | 1.13% | 2.09% | 0.25% | 3.56% | 1.32% | 9.11% | 1.04% | 5.65% | 2.11% | 15.1% | 2.53% | 1.53% | 1.46% |
| c1cnn2ncc(-c3ccnc(NCCCN4CCOCC4)n3)c2c1 | 1.85% | 2.2% | 5.72% | 1.29% | 2.22% | 1% | 3.87% | 3.61% | 1.83% | -0.18% | 2.53% | 2.2% | 0.54% | 1.65% | 0.94% | 0.76% | 1.48% | 0.21% | -3.09% | 3.23% |
| CC1=C(C(=O)Nc2ccc3[nH]nc(C)c3c2)C(c2ccc(C(F)(F)F)cc2)CC(=O)N1 (stereo not given) | 3.02% | 1.58% | 2.34% | -0.57% | 9.3% | 4.48% | 13.4% | 5.62% | 8.47% | -0.06% | 2.06% | 1.2% | 3.75% | 1.04% | 5.46% | -0.53% | 3.38% | 0.37% | 37.5% | 2.07% |
| CN(c1ccc(NC(=O)NCCN2CCOCC2)cc1)c1ccnc(Nc2ccc(CS(C)(=O)=O)cc2)n1 | 20.6% | 2.04% | 7.78% | 1.48% | 0.91% | 7.93% | 14.8% | 6.19% | 10.3% | 1.27% | 1.61% | 3.44% | 11.3% | 13.6% | 30.7% | 56.4% | 83.7% | 8.58% | -0.59% | 3.48% |
